Among the data in PubChem BioAssay are z-score values, retold here.

A number with no mark means an inactive call.

The nature of the test: E. coli growth modulation, two-sided OD650, primary screen, E. coli filamentation project, strain DRC41, 24 h (AID 1093).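 Further: MC1000 strain lacking acrAB efflux and sulA so SOS filamentation is blocked; test concentration not given here.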 The conditions noted are these: OD650, 24 h, higher = more signal, called active from +8 up or from −8 down.
`CO[C@H]1COC(=O)CC=C[C@H](C)[C@@H](OC)COC(=O)[C@@H](C)NC(=O)CC=C[C@@H]1C`: the z-score is -0.804.
With `CCOC(=O)[C@H](Cc1ccccc1)NC(=O)OC1CC(CCC2CC(CC)=NO2)OC2(CCCC(COC(=O)NCCC(C)C)O2)C1` (stereo not given in full), the z-score was 1.11.
Consider `CC(C)CON=C1C[C@@H](O)[C@@H](O)[C@@H]2[C@@H]3C(=O)N(c4ccc(F)cc4F)C(=O)[C@@H]3CC[C@H]12`, for which the z-score is -0.385.
Take `CC(C)(C)N1C(=O)[C@H]2[C@H]3[C@H](O)[C@H](O)CC(=NO[C@@H]4O[C@H](CO)[C@@H](O)[C@H](O)[C@H]4O)[C@H]3CC[C@H]2C1=O`: the z-score was -0.864.
On to `COC(=O)C=CCCc1coc(C=CCNC(=O)OC)n1`, for which the z-score was -1.42.
As for `Cc1ccc(S(=O)(=O)OC[C@H]2CN3[C@H](c4ccc(Br)cc4)[C@@H](C)CC[C@H]3C(=O)O2)cc1`, the z-score is 2.18.
Under `CO[C@@H]1COC(=O)[C@@H](C)NC(=O)CC=C[C@@H](C)[C@H](NS(=O)(=O)c2ccc(C)cc2)COC(=O)[C@H](C)NC(=O)CC=C[C@H]1C` stands 1.72; under `COC(=O)[C@H](C)NC(=O)CCC1CC(OC(=O)NCc2ccc3c(c2)OCO3)CC2(CCCC(COC(=O)NCC3CCCCC3)O2)O1` (stereo not given in full), -0.0678; under `C#CCCCON=C1C[C@@H](O)[C@@H](O)[C@@H]2[C@@H]3C(=O)N(C(C)(C)C)C(=O)[C@@H]3CC[C@H]12`, 0.216.
In the case of `CCOC(=O)NN=C1C[C@@H](O)[C@@H](O)[C@@H]2[C@@H]3C(=O)N(C(C)(C)C)C(=O)[C@@H]3CC[C@H]12`, the z-score is 0.443.
